# Screens (PubChem BioAssay)
# Pf growth 96h: inhibits malaria parasite growth, 96 h; P. falciparum luciferase reporter growth, 96 h; Potency, µM (highest dose often 28.7 µM), actives largely listed as inhibitors; 320,000 tested, 6.9% active
#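 P. falciparum expressing integrated firefly luciferase grown in erythrocytes (2% hematocrit, 0.05% parasitemia final) with compounds for 96 hours at 37 C, 5% CO2. Growth inhibition read as loss of luminescence after adding luciferase detection reagent.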
# AMA1 RON2 block: disrupts binding of P. falciparum AMA1 to RON2; AlphaScreen AMA1-biotinylated RON2 peptide binding; Potency, µM (series often up to 58.2 µM), actives largely listed as inhibitors; 360,000 tested, 0.2% active; further: nearly all actives have a fitted effect of over 45% in size
#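 AMA1 (3D7) with his tag at 25 nM final met compounds first, then biotinylated RON2 peptide at 25 nM; detection used donor plus acceptor beads, 10 µg/mL apiece, read by AlphaScreen after 30 min at room temperature.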
# SARS PLpro yeast: blocks SARS-CoV papain-like protease in a yeast assay. S. cerevisiae expressing SARS-CoV PLpro, growth rescue. Potency, µM (series often up to 32.9 µM), usual class: activators. 330,000 tested, 0.19% active. AID 485353; calls by dose curve; further: nearly all actives have a fitted effect of over 55% in size
# Shiga inhibitor: inhibitors of Shiga toxin in Vero cells | Vero cells, Shiga toxin protein synthesis inhibition reporter | AID 2315 | inhibition, % at 38.7 µM | 290,000 tested, 9.2% active; in the data active means inhibition mostly above about 28%, no sharp cut-off; inactive means mostly below about 43%
# Pf growth 48h: P. falciparum growth inhibition at 48 hours (one generation) | P. falciparum luciferase growth in erythrocytes, 48 h | Potency, µM (doses to about 28.7 µM), usual class: inhibitors | 310,000 tested, 5.9% active
#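 Compounds are pin-transferred into medium, infected erythrocytes (2% hematocrit, 0.1% parasitemia final) are added, and plates sit one parasite generation at 37 C in 5% CO2. Detection reagent is then added and luminescence measured.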
# CHX counter: counter-screen for Shiga toxin inhibitors: cycloheximide protein synthesis inhibition; 300,000 tested, 12% active; cell reporter, cycloheximide protein synthesis inhibition counterscreen; AID 2314; max response, %; in the data active means max response mostly above about 13%, no sharp cut-off; inactive means mostly below about 14%; further: read at 38.3 µM for the half of the compounds with a filed dose
# Hits are given with their value; – = inactive; ? = inconclusive; · = not tested or not shown; [ ] = remark or other dose. Most compounds without a hit are left out; they make up all but 19% or so of the library. Unless noted, the call rests on the fitted dose curve; in most records, active means well fitted curve in the direction sought with a large enough effect; inconclusive means small, poorly fitted or top-dose-only effect, or another doubt; inactive means no such curve, though single readings can be large; an effect the other way counts as inactive or inconclusive.
SMILES,Pf growth 96h,AMA1 RON2 block,SARS PLpro yeast,Shiga inhibitor,Pf growth 48h,CHX counter
COc1cccc(N2CCN(c3ncnc4c3[nH]c3ccccc34)CC2C)c1 (stereo not drawn),?,·,–,–,8.3µM,–
Cc1cc2oc(=O)cc(-c3cc4ccccc4o3)c2cc1O,2.6µM,–,–,–,7.4µM,–
c1ccc2c(-c3nc4ncccc4o3)cccc2c1,–,–,–,–,–,20
O=C(NCCCN1CCCC1=O)c1cccc(NS(=O)(=O)c2ccccc2)c1,?,–,–,·,–,·
Cc1cc2c(cc(C(=O)OC(C(=O)NC3CCCCC3)C(C)C)n2C)o1 (stereo not drawn),–,–,–,·,?,·
Cc1ccc2cc(C)c3nnc(SCC(=O)c4cccs4)n3c2c1C,–,–,–,–,–,37.5
CCC(C(=O)OC(C)C)c1ccc2ccccc2c1 (stereo not drawn),–,–,–,·,–,·
COc1cccc(C(=O)C2CN(c3ccccc3)CC2c2ccc(Cl)cc2)c1 (stereo not drawn),10.4µM,–,–,–,10.4µM,22.5
COc1cccc(-c2cc(CC3(O)CCN(CCCc4ccccc4)CC3)on2)c1,?,–,–,–,12µM,–
O=C(CSc1cccc[n+]1[O-])Nc1c(Br)cc([N+](=O)[O-])cc1Br,–,–,–,–,?,–
CCCOCCOC(=O)c1[nH]c2c(c1C)C(=O)CC(c1cc(OC)ccc1OC)C2 (stereo not drawn),–,–,–,–,?,–
Cc1cc(NCc2ccccc2)nc2ccccc12,–,–,–,–,?,–
O=C1CN(C(=O)COc2ccc(Br)cc2)c2ccccc2N1,–,–,–,–,?,–
CCOC(=O)c1cc2c(cn1)[nH]c1ccccc12,?,–,–,59,–,27
Cc1c(O)ccc(C(=O)COc2ccccc2F)c1O,?,–,–,86,–,30
Cc1nc2ccccc2c2oc(C(=O)N3CCN(c4ccc([N+](=O)[O-])cc4)CC3)cc12,–,–,–,–,–,–
Oc1ccc(/C=N/NC(=S)N2CCOCC2)cc1,?,–,–,–,–,30
CCOC(=O)C(CC)n1nc(C)n2c(cc3sccc32)c1=O (stereo not drawn),?,–,–,–,–,–
CCOC(=O)c1ccc(NC(=O)CSc2nc3c(c(=O)n2C)SC(C)C3)cc1 (stereo not drawn),?,–,–,–,·,–
Cc1c(Cl)cccc1NC(=S)NCc1ccccc1Cl,–,–,–,–,–,–
CN(C)c1cccc(C(=O)N2CCCC(C(=O)c3cc(F)ccc3F)C2)c1 (stereo not drawn),–,?,–,–,?,–
N#Cc1c(NC(=O)C2CCCO2)sc2c1CCCCCC2 (stereo not drawn),–,–,–,84,–,39
COc1ccc(CN2CCNC(=O)C2CC(=O)N(C)CCCN2CCOCC2)cc1C (stereo not drawn),–,–,?,–,–,–
Cn1c(=O)c2cn(-c3ccc4c(c3)OCCO4)cc2n(C)c1=O,?,–,–,–,–,67.1
CCN(CC)S(=O)(=O)c1ccc(C(=O)N(c2ccc(C)cc2)C2C=CS(=O)(=O)C2)cc1 (stereo not drawn),?,–,–,–,–,–
SMILES,Pf growth 96h,AMA1 RON2 block,SARS PLpro yeast,Shiga inhibitor,Pf growth 48h,CHX counter
CC(C)CNCC1OCc2ccccc2CO1,–,–,–,–,–,–
CCOc1cc(C2CC(=O)c3c(ccc4ccccc34)N2)ccc1O (stereo not drawn),1.04µM,–,–,–,–,–
O=C(CCc1ccccc1)NCc1ccccc1,–,–,–,–,–,–
C=CCn1c(=NC(=O)CC)n(C)c2ccccc21,–,–,–,–,–,–
O=S(=O)(Nc1ccc(Cl)cn1)c1ccc(Cl)cc1,?,–,–,–,–,–
O=C(Nc1c2c(nn1-c1ccc(F)cc1)CS(=O)C2)c1ccc2c(c1)OCO2 (stereo not drawn),–,–,–,–,–,–
O=C(Nc1ccccc1)c1cc([N+](=O)[O-])ccc1Cl,–,–,–,–,–,–
Cc1c(Cl)c([N+](=O)[O-])nn1Cc1ccc(C(=O)N/N=C\c2cccc(Br)c2)o1,?,–,–,–,9.3µM,–
O=C(NCc1ccc(Cl)cc1)C1CCN(C(=O)Cc2ccccc2)CC1,12µM,–,?,–,–,–
COc1ccccc1C(=O)COC(=O)c1cc(S(=O)(=O)N2CCCCC2)ccc1N1CCOCC1,?,–,–,·,9.28µM,·
COc1cc(/C=C2\N=C(c3c(-c4ccccc4)noc3C)OC2=O)ccc1OC(C)=O,–,–,–,–,13.1µM,–
COC(=O)N/N=C\c1c(C)nn(-c2ccccc2)c1Cl,–,–,–,58,–,23
O=C(Nc1cccc(C(=O)N2CCN(c3cccc(Cl)c3)CC2)c1)c1ccccc1,–[1.15 µM],–,–,–,–,–
O=C(COc1ccc2ccc(=O)oc2c1)Nc1ccc(N2CCOCC2)cc1,–,–[2.32 µM],–,–,–,–
Cc1ccc(C)c2c1cc(C)c1nnc(SCC(=O)c3cccs3)n12,?,–[2.32 µM],–,–,–,–
CCn1c(CCC(=O)O)nc2cc(S(=O)(=O)N3CCOCC3)ccc21,·,–,–,·,·,·
COc1cccc(-n2c(SCC(=O)Nc3nc4ccccc4s3)nc3ccccc3c2=O)c1,?,–,–,–,?,–
COc1ccc(N(C(=O)c2ccco2)C(C(=O)NC2CCCC2)c2ccncc2)cc1 (stereo not drawn),–,–,–,–,–,–
Cn1cc(Br)c(C(=O)Nc2nccs2)n1,–,–,–,42.9,–,26.8
CC(=O)N1N=C(c2cccc(Cl)c2)OC1c1ccc(C(C)C)cc1 (stereo not drawn),–,–,–,–,·,22.9
c1ccc(-c2cn3c(n2)CCC3)cc1,–,–,–,–,·,–
Cn1c(SCc2ccccc2)nnc1-c1cccs1,–,–,–,81,–,32
CCC(Oc1ccccc1)C(=O)Nc1ccc(-c2nnc(-c3ccco3)o2)cc1 (stereo not drawn),–,–,–,88.7,–,36.3
C/C(=N\Nc1ccc2nncn2n1)c1cccs1,–,–,–,–,–,41
O=C(O)CC(C(=O)O)N1C(=O)/C(=C/C=C/c2ccco2)SC1=S (stereo not drawn),–,?,–,–,–,–
NC(=S)NNc1cccc2cccnc12,?,–,–,38.7,7.38µM,19.4
O=C(N/N=C/c1ccccn1)c1cccc(NC(=O)c2ccccc2Cl)c1,–,–,–,34,?,11
NS(=O)(=O)c1ccc(NC(=O)c2ccc(CNS(=O)(=O)c3cc(C(F)(F)F)ccc3Cl)cc2)cc1,–,–,–,–,–,–
